Hits are enriched below; roughly 3.5% of the tested compounds scored in any of these assays.
FBW7 act: FBW7 E3 ligase activators, primary screen, biochemical, AlphaScreen, human; normalized activity (activation), % at 26.1 µM; AlphaScreen FBW7–phospho-cyclin E peptide binding, activator screen; AID 1259310, 2017; hit rate 0.13% among 650,000; in the data active = normalized activity above about 1.9%;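 note: purified mutant Fbw7 with reduced substrate affinity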
Target sequence (Q969H0 whole entry, looked up): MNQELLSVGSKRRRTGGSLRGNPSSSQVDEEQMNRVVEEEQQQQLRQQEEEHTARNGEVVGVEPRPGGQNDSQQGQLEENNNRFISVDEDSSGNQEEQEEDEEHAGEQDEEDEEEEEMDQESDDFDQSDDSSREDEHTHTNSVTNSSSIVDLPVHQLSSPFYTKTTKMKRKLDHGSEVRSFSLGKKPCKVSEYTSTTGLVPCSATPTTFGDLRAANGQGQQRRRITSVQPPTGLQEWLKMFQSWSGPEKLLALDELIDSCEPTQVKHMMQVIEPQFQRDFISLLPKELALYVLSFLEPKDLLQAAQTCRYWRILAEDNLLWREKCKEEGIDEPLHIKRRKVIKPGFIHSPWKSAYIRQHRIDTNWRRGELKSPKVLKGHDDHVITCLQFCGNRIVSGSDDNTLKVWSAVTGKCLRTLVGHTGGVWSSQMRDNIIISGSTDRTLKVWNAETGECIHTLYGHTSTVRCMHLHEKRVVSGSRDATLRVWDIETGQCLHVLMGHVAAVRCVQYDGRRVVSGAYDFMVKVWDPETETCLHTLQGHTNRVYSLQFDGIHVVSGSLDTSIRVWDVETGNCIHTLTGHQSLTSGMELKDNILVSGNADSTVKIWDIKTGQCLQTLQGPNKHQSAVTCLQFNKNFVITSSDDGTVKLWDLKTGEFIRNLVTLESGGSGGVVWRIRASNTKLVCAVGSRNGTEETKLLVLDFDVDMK
MITF inh: MITF inhibitors, primary screen, biochemical, AlphaScreen, human | Microphthalmia-associated transcription factor (Homo sapiens), O75030 | AlphaScreen MITF homodimerization, bead proximity signal | inhibition, % at 2.6 µM | hit rate 0.91% among 650,000 | AID 1259374, 2018; in the data active = inhibition above about 50%
GPR151 activ: activators of human GPR151, primary screen, cell-based, PathHunter beta-arrestin, luminescence | AID 1508602, 2020 | G-protein coupled receptor 151 (Homo sapiens), Q8TDV0 | activation, % at 11.2 µM | hit rate 1% among 650,000 | PathHunter beta-arrestin GPR151 cells; in the data active = activation above about 4.9%
TEAD-YAP inh: TEAD-YAP interaction inhibition, primary screen, TEAD-YAP interaction inhibitor project, luminescence, HEK-TIYL cells. TEAD-Gal4/YAP UAS-luciferase luminescence. inhibition, % at 9.12 µM. hit rate 1.4% among 640,000. AID 1259422, 2018; in the data active = inhibition above about 32%
GPR151 confirm: GPR151 activators, triplicate retest, confirmation, cell-based, PathHunter beta-arrestin, luminescence. AID 1508609, 2020. shares compounds with GPR151 activ. 6,700 tested, under 10 active. activation, % at 11.2 µM. GPR151 PathHunter beta-arrestin cells, 90 min; % of EA-reagent control over plate median;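 active = mean percent activation across replicates above the confirmation screen cutoff of 4.91%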
GPR119 ag: GPR119 activators in beta-arrestin cells, counter-screen for GPR151 activator project, cell-based, PathHunter beta-arrestin, luminescence, triplicate; shares compounds with GPR151 activ; 90 min; 0 = compound-well median, 100 = enzyme-acceptor control; AID 1508611, 2020; hit rate 0.3% among 6,700; activation, % at 11.2 µM;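 active = mean percent activation in the counterscreen above 29.09%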;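 note: counterscreen on off-target GPR119 to flag nonselective hits from the GPR151 activator screen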
Of the large screens only hits and unclear results are named; the others gave an inactive call (follow-up assays come after a bar, where shown).

C=CCNc1nc(Cl)nc(NCCC2=CCCCC2)n1	GPR151 activ 5.1 | GPR151 confirm inactive | GPR119 ag inactive
CC(NC(=O)C12CC3CC(CC(C3)C1)C2)C(=O)N1CCOCC1 (stereo not given)	GPR151 activ 5.0 | GPR151 confirm inactive | GPR119 ag inactive
COc1ccc(-n2ncc3c(Nc4ccccc4C)ncnc32)cc1	none
O=C1CC(NCCCc2ccccc2)C(=O)N1c1ccc(Br)cc1 (stereo not given)	GPR151 activ 11 | GPR151 confirm inactive | GPR119 ag inactive
c1ccc(CN2CCC(Nc3cc(-c4csc5ccccc45)ncn3)CC2)cc1	none
Cc1cccc(Cn2cnc3c(cnn3CCNC(=O)/C=C\c3ccc4c(c3)OCO4)c2=O)c1	none
O=c1c2ccccc2ncn1Cc1c(F)cccc1F	GPR151 activ 4.9 | GPR151 confirm inactive | GPR119 ag inactive
COc1ccc2oc(-c3ccccc3)c(C(=O)Nc3nccs3)c2c1	GPR151 activ 6.2 | GPR151 confirm inactive | GPR119 ag inactive
Cc1ccccc1CN(C)CCc1ccccn1	none
COc1cn(CC(=O)Nc2cc(C)cc(C)c2)c(CSc2nccc(C)n2)cc1=O	GPR151 activ 15 | GPR151 confirm inactive | GPR119 ag inactive
Cc1cccc(NC(=O)Nc2nnc(N3CCCCC3)s2)c1	GPR151 activ 5.6 | GPR151 confirm inactive | GPR119 ag inactive
Cc1ccc(SCC(=O)Nc2ccc(Cl)cn2)cc1	none
O=S1(=O)CCC(NS(=O)(=O)c2ccc(S(=O)(=O)NC3CC3)cc2)C1 (stereo not given)	GPR151 activ 5.2 | GPR151 confirm inactive | GPR119 ag inactive
CC(C)(C)NC(=O)c1cnn2c(C(F)(F)F)cc(-c3cccs3)nc12	none
N#Cc1cccc(-c2nc3cnccn3c2NCc2ccc(F)cc2)c1	none
COc1ccc(S(=O)(=O)N2N=C(C)Oc3ccccc3C2=O)cc1	GPR151 activ 5.2, TEAD-YAP inh 44.1 | GPR151 confirm inactive | GPR119 ag inactive
O=C(Nc1ccccc1)c1ccc(F)c(S(=O)(=O)N2CCOCC2)c1	none
Cc1ccc(C(=O)N[C@H]2C[C@H]3C(=O)N[C@H](C)C(=O)N3C2)cc1	GPR151 activ 5.9 | GPR151 confirm inactive | GPR119 ag inactive
COc1ccc(Nc2nc(=S)[nH]c3cc(OC)c(OC)cc23)cc1OC	GPR151 activ 6.6 | GPR151 confirm inactive | GPR119 ag inactive
Cc1ccccc1CN1CCN(Cc2cccc(OCCO)c2)CC1CCO (stereo not given)	GPR151 activ 5.9 | GPR151 confirm inactive | GPR119 ag inactive
Cc1ccc2[nH]c3c(c2c1)CCCC3NCc1ccc(F)cc1 (stereo not given)	GPR151 activ 14, TEAD-YAP inh 49 | GPR151 confirm inactive | GPR119 ag inactive
CC1CN(CCOCCOc2c(Cl)cccc2Cl)CC(C)O1 (stereo not given)	GPR151 activ 8.4 | GPR151 confirm inactive | GPR119 ag inactive
COC(=O)c1sc2nc3c(c(-c4ccc(C)o4)c2c1N)CCCC3	none
CC1=C(C#N)C(c2ccc(Cl)cc2Cl)C2=C(CCCC2=O)N1 (stereo not given)	none
CCOc1ccccc1NC(=O)C1C(c2ccccc2)=C1c1ccccc1	none
Ic1ccc(Nc2nc3nonc3nc2N2CCOCC2)cc1	none
CSc1ccccc1NC(=O)c1cc(-c2ccccc2O)on1	none
CCn1c(Cc2ccccc2)nnc1SCC(=O)N1CCCCC1	GPR151 activ 6.3 | GPR151 confirm inactive | GPR119 ag inactive
CC(=O)Nc1cccc2c1C(=O)c1cccc(NC(C)=O)c1C2=O	none
COc1ccc(Cl)cc1NC(=S)N(Cc1cccc(Br)c1)CC1CCC(C(=O)O)CC1 (stereo not given)	GPR151 activ 15 | GPR151 confirm inactive | GPR119 ag inactive
COc1ccc(/C=N/NC(=O)c2ccc(=O)n(C)c2)cc1	none
CCN(C(=O)NCc1noc2ccccc12)c1ccccc1	GPR151 activ 5.6 | GPR151 confirm inactive | GPR119 ag inactive

Screening results: PubChem, The Scripps Research Institute Molecular Screening Center
